From PubChem BioAssay AID1159580 (chemical genetic matrix, 2015)
Where “and” joins values, the source holds several entries; their conditions need not be identical. Equal entries are not always repeated. Among all 5,500 compounds or so, about 2,000 (36%) were called active. About 18% were inconclusive and are not listed. No stated cut-off is given here; in the data, active means normalized growth mostly below about 0.91 (no sharp cut-off); inconclusive means no clear call, values can overlap the other calls; inactive means mostly above about 0.92. The list shows a part of the results.

Experiment: chemical genetic growth profiling, strain panel (AID 1159580);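 further: tested at 20 µM; growth read once vehicle control cultures reached saturation at 30 °C; 1 = growth at the plate median or of vehicle wells; lower values mean less growth of the strain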
Conditions: S. cerevisiae deletion strains, growth OD

Measured: normalized growth

COC(=O)C[C@H]1C(C)(C)C(=O)[C@@H]2CC3=C4CC(=O)O[C@@H](c5ccoc5)[C@]4(C)CCC3[C@@]1(C)C2=O (stereo not given in full)
inactive: locus YAL021C, strain ccr4, hits give low values 0.972 | locus YAL026C, strain drs2, hits give low values 0.983 | locus YAL030W, strain snc1, hits give low values 1 | locus YBL061C, strain skt5, hits give low values 0.997 | locus YBR009C, strain hhf1, hits give low values 0.987 | locus YBR021W, strain FUR4, hits give low values 0.986 | locus YBR023C, strain chs3, hits give low values 1 | locus YBR171W, strain sec66, hits give low values 0.992 | locus YBR229C, strain ROT2, hits give low values 1 | locus YBR231C, strain swc5, hits give low values 1.01 | locus YBR279W, strain paf1, hits give low values 0.993 | locus YCL011C, strain gbp2, hits give low values 1 | locus YCL016C, strain dcc1, hits give low values 0.996 | locus YCL029C, strain bik1, hits give low values 0.998 | locus YCL061C, strain MRC1, hits give low values 0.988 | locus YCL069W, strain vba3, hits give low values 0.987 | locus YCR088W, strain abp1, hits give low values 0.988 | locus YDL005C, strain med2, hits give low values 0.975 | locus YDL035C, strain GPR1, hits give low values 1.01 | locus YDL040C, strain nat1, hits give low values 0.995 | locus YDL074C, strain BRE1, hits give low values 1.02 | locus YDL101C, strain DUN1, hits give low values 1.01 | locus YDL134C, strain PPH21, hits give low values 1.01 | locus YDL185W, strain tfp1, hits give low values 1.02 | locus YDL192W, strain arf1, hits give low values 1.01 | locus YDR001C, strain nth1, hits give low values 0.982 | locus YDR069C, strain doa4, hits give low values 0.982 | locus YDR101C, strain arx1, hits give low values 0.993 | locus YDR137W, strain rgp1, hits give low values 0.867 | locus YDR159W, strain sac3, hits give low values 0.999 | locus YDR162C, strain NBP2, hits give low values 1 | locus YDR195W, strain ref2 0.972 | locus YDR297W, strain sur2, hits give low values 0.996 | locus YDR318W, strain mcm21, hits give low values 1.01 | locus YDR334W, strain swr1, hits give low values 0.986 | locus YDR335W, strain msn5, hits give low values 0.985 | locus YDR388W, hits give low values 1.01 | locus YDR392W, strain spt3, hits give low values 0.989 | locus YDR502C, strain sam2, hits give low values 1 | locus YEL003W, strain gim4, hits give low values 0.996 | locus YEL037C, strain rad23, hits give low values 0.985 | locus YEL061C, strain CIN8 (second series), hits give low values 0.985 | locus YEL061C, strain CIN8, hits give low values 1 | locus YER015W, strain faa2, hits give low values 1 | locus YER016W, strain bim1, hits give low values 0.996 | locus YER110C, hits give low values 1.01 | locus YER111C, strain swi4, hits give low values 0.985 | locus YER155C, strain BEM2 (second series), hits give low values 1 | locus YER155C, strain BEM2, hits give low values 0.997 | locus YER167W, strain BCK2, hits give low values 1 | locus YFR010W, strain ubp6, hits give low values 0.978 | locus YGL078C, strain dbp3, hits give low values 1.02 | locus YGL086W, strain mad1, hits give low values 0.982 | locus YGL167C, strain pmr1, hits give low values 0.995 | locus YGL173C, strain kem1, hits give low values 0.994 | locus YGL227W, strain vid30, hits give low values 1 | locus YGL240W, strain doc1, hits give low values 1.02 | locus YGL248W, strain PDE1, hits give low values 1.01 | locus YGL253W, strain hxk2, hits give low values 0.995 | locus YGR078C, strain PAC10, hits give low values 1.01 | locus YGR135W, strain pre9, hits give low values 1.02 | locus YGR229C, strain SMI1, hits give low values 1.01 | locus YGR252W, strain gcn5, hits give low values 1.03 | locus YHR013C, strain ard1, hits give low values 0.977 | locus YHR027C, strain rpn1, hits give low values 0.974 | locus YHR030C, strain SLT2, hits give low values 1.01 and 0.964 | locus YHR079C, strain IRE1 (second series), hits give low values 1 | locus YHR079C, strain IRE1, hits give low values 0.976 | locus YHR094C, strain hxt1, hits give low values 1.01 | locus YHR129C, strain ARP1, hits give low values 0.999 | locus YHR142W, strain chs7, hits give low values 0.996 | locus YHR200W, strain rpn10, hits give low values 1 | locus YIL066C, strain RNR3, hits give low values 1.01 | locus YIL073C, strain SPO22, hits give low values 1.06 | locus YIL125W, strain kgd1, hits give low values 1.01 | locus YIR030C, strain dcg1, hits give low values 1.01 | locus YJL092W, strain hpr5, hits give low values 0.993 | locus YJL095W, strain BCK1 (second series), hits give low values 0.992 | locus YJL095W, strain BCK1, hits give low values 1.02 and 0.974 | locus YJL115W, strain asf1, hits give low values 0.978 | locus YJL129C, strain trk1, hits give low values 0.971 | locus YJL134W, strain LCB3, hits give low values 1.01 | locus YJL154C, strain vps35, hits give low values 0.983 | locus YJL164C, strain tpk1, hits give low values 1 | locus YJL166W, strain qcr8, hits give low values 1.01 | locus YJL168C, strain set2, hits give low values 1.01 | locus YJL187C, strain SWE1 (second series), hits give low values 1.02 | locus YJL187C, strain SWE1, hits give low values 0.991 | locus YJR066W, strain TOR1, hits give low values 0.918 | locus YKL009W, strain mrt4, hits give low values 0.999 | locus YKL068W, hits give low values 1.01 | locus YKL085W, strain MDH1 (second series), hits give low values 0.995 | locus YKL085W, strain MDH1, hits give low values 0.995 | locus YKL160W, strain elf1, hits give low values 0.996 | locus YKL190W, strain CNB1, hits give low values 1.01 | locus YKR001C, strain vps1, hits give low values 1.02 | locus YKR026C, strain gcn3, hits give low values 0.994 | locus YKR091W, strain srl3, hits give low values 0.992 | locus YLL001W, strain dnm1, hits give low values 0.983 | locus YLL026W, hits give low values 0.991 | locus YLL041C, strain sdh2, hits give low values 0.991 | locus YLR027C, strain aat2, hits give low values 0.998 | locus YLR039C, strain RIC1, hits give low values 0.988 | locus YLR058C, strain SHM2, hits give low values 1 | locus YLR102C, strain apc9, hits give low values 1.01 | locus YLR113W, strain HOG1, hits give low values 1.01 | locus YLR221C, strain rsa3, hits give low values 0.998 | locus YLR258W, strain gsy2, hits give low values 0.988 | locus YLR262C, strain YPT6 (second series), hits give low values 0.912 | locus YLR268W, strain sec22, hits give low values 1 | locus YLR320W, strain mms22, hits give low values 1.01 | locus YLR330W, strain CHS5, hits give low values 1 | locus YLR342W, strain FKS1, hits give low values 0.998 | locus YLR357W, strain rsc2, hits give low values 1.01 | locus YLR370C, strain arc18, hits give low values 0.988 | locus YLR371W, strain rom2, hits give low values 1.01 | locus YLR384C, strain iki3, hits give low values 0.993 | locus YLR418C, strain cdc73, hits give low values 1.03 | locus YML016C, strain PPZ1, hits give low values 0.998 | locus YML032C, strain rad52, hits give low values 0.997 | locus YML120C, strain ndi1, hits give low values 0.995 | locus YML124C, strain tub3, hits give low values 1.01 | locus YMR058W, strain fet3, hits give low values 0.981 | locus YMR078C, strain ctf18, hits give low values 1.02 | locus YMR125W, strain sto1, hits give low values 0.982 | locus YMR129W, hits give low values 0.998 | locus YMR205C, strain PFK2, hits give low values 0.988 | locus YMR223W, strain ubp8, hits give low values 0.999 | locus YMR231W, strain pep5, hits give low values 0.98 | locus YMR307W, strain GAS1, hits give low values 0.96 | locus YNL067W, strain RPL9B, hits give low values 1.02 | locus YNL071W, strain lat1, hits give low values 0.989 | locus YNL183C, strain NPR1, hits give low values 0.963 | locus YNL209W, strain ssb2, hits give low values 0.996 | locus YNL233W, strain BNI4, hits give low values 1.03 | locus YNL248C, strain rpa49, hits give low values 0.982 | locus YNL250W, strain rad50, hits give low values 0.998 | locus YNL271C, strain bni1, hits give low values 1.01 | locus YNL298W, strain CLA4, hits give low values 1.03 | locus YNL307C, strain MCK1, hits give low values 1.01 | locus YNL322C, strain KRE1 (second series), hits give low values 0.996 | locus YNR049C, strain mso1, hits give low values 0.987 | locus YNR052C, strain pop2, hits give low values 1.01 | locus YOL012C, strain htz1 0.887 | locus YOL147C, strain pex11, hits give low values 1.01 | locus YOR001W, strain rrp6, hits give low values 0.985 | locus YOR061W, strain CKA2, hits give low values 1 | locus YOR069W, strain VPS5, hits give low values 1 | locus YOR070C, strain gyp1, hits give low values 0.991 | locus YOR080W, strain dia2, hits give low values 0.995 | locus YOR083W, strain WHI5, hits give low values 0.996 | locus YOR106W, strain vam3, hits give low values 0.991 | locus YOR136W, strain idh2, hits give low values 1.01 | locus YOR144C, strain elg1, hits give low values 1 | locus YOR184W, strain ser1, hits give low values 1 | locus YOR231W, strain MKK1, hits give low values 0.979 | locus YOR265W, strain rbl2, hits give low values 0.987 | locus YOR270C, strain vph1, hits give low values 0.941 | locus YOR290C, strain snf2, hits give low values 1 | locus YOR316C, strain cot1, hits give low values 1.01 | locus YPL051W, strain arl3, hits give low values 0.992 | locus YPL078C, strain atp4, hits give low values 0.987 | locus YPL106C, strain sse1, hits give low values 1.04 | locus YPL240C, strain hsp82, hits give low values 0.998 | locus YPL256C, strain CLN2, hits give low values 0.97 | locus YPR119W, strain clb2, hits give low values 1.01 | locus YPR141C, strain kar3, hits give low values 1.01 | locus YPR163C, strain tif3, hits give low values 1.01 | locus YPR167C, strain met16, hits give low values 1.01 | strain wtn01, hits give low values 0.981
